Source: PubChem (National Center for Advancing Translational Sciences (NCATS))
Tau fluor counter: counter-screen for tau fibril formation inhibitors | Potency, µM (series often up to 57.7 µM) | tau K18 P301L Alexa594 fluorescence, heparin fibrillization | actives 0.93% (n = 280,000); further: nearly all actives have a fitted effect of over 55% in size
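Human K18 P301L tau (15 uM unlabeled plus 0.24 uM Alexa 594-labeled, final) in 100 mM sodium acetate pH 7 was mixed with compound and 20 uM heparin and incubated 6 hr at 37 C.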
HTT ATP protect: protects HTT-Q103 PC12 cells, measured by ATP | PC12 HTT-Q103 induced, cytoprotection, ATP luminescence, 40 h | Potency, µM (titrated, usually from 56.4 µM), hits mostly activators | actives 0.14% (n = 230,000) | AID 1471; further: nearly all actives have a fitted effect of over 45% in size
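Quantitative HTS on tebufenozide-induced (100 nM) PC12 cells expressing HTTQ103 exon 1–GFP; compounds tested as a concentration series; survival measured via cellular ATP.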
HTT aggregate: mutant huntingtin aggregation inhibition; PC12 HttQ103-GFP aggregates, Acumen cytometry, 40 h; Potency, µM (highest dose often 46.1 µM), usual class: inhibitors; actives 1.1% (n = 220,000); AID 1688; further: nearly all actives have a fitted effect of over 60% in size
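Using laser scanning cytometry, GFP-positive aggregates were counted after lysis of PC12 cells induced with 100 nM tebufenozide to express HTT exon 1 Q103–GFP. Compounds were tested in titration.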
Tau ThT inhib: inhibitors of human tau fibril formation, thioflavin T binding | recombinant tau K18 P301L (four-repeat tau fragment), heparin-induced fibrillization, ThT fluorescence | Potency, µM (top dose mostly 57.4 µM), hits mostly inhibitors | actives 2.1% (n = 270,000) | AID 1460; further: nearly all actives have a fitted effect of over 55% in size
Target sequence (P10636 561-689 P618L limits assumed): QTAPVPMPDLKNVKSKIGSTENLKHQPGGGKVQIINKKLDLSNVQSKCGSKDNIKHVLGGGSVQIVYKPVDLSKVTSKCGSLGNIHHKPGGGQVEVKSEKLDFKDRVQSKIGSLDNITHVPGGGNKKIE
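K18 P301L tau (15 uM + 0.24 uM Alexa 594-tagged), heparin 20 uM, NaOAc pH 7, 6 h 37 C; ThT 30 uM, 1 h RT, ex 450/em 510 nm.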
Tau FP inhib: blocks human tau fibril formation measured by polarization; P10636; K18 P301L tau heparin fibrillization, Alexa594 FP, 6 h; Potency, µM (top dose mostly 57.7 µM), usual class: inhibitors; actives 0.39% (n = 280,000); AID 1468; further: nearly all actives have a fitted effect of over 55% in size
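Compound effects on tau fibrillization are measured by Alexa 594 fluorescence polarization (ex 555, em 632 nm). K18 P301L tau is used at 15 uM with 0.24 uM labeled tracer, and 20 uM heparin induces aggregation over 6 hr at 37 C.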
Numbers stand for hits; 0 = inactive; ? = inconclusive; - = not tested or not shown; [ ] = dose if it differs, or a comment. Compounds with a hit are over-represented: about 3.7% of the library has one in this group of screens. The call rests on the fitted dose curve; in most records, active means well fitted curve in the direction sought with a large enough effect; inconclusive means small, poorly fitted or top-dose-only effect, or another doubt; inactive means no such curve, though single readings can be large; an effect the other way counts as inactive or inconclusive.

SMILES	Tau fluor counter	HTT ATP protect	HTT aggregate	Tau ThT inhib	Tau FP inhib
O=C(/C=C/c1ccc(-c2ccccc2[N+](=O)[O-])o1)c1ccc(Br)cc1	?	0[10 µM]	0	7.9µM	0
CC[C@H]1C(c2ccccc2)=NN(c2ccccc2)[C@@H]1CO	?	0	-	0	?
N#CC1=C(N)SC(N)=C(C#N)C1c1ccc(C(F)(F)F)cc1	0	0[10 µM]	0	0	0
CN(C)c1ccc(C(CNS(=O)(=O)c2ccc(F)cc2)c2c[nH]c3ccccc23)cc1 (stereo unspecified)	11.2µM[quencher]	0[0.074 µM]	0	0	0
CC(/C=C/c1ccc(N(C)C)cc1)=N/N=C1/NC(=O)CC(C(=O)Nc2ccc(Cl)cc2)S1 (stereo unspecified)	8.9µM[quencher]	-	?	7.9µM	0
Cc1cccc(-n2c(SCC(=O)Nc3ccccc3C)nc3c(oc4ccccc43)c2=O)c1	0	-	-	0	0
CCOc1ccc(/C=C/C(=O)Nc2ccc3nc(N(CC)CC)cc(C)c3c2)cc1OC	?	-	-	7.1µM	?
C=CCn1c(C)nc2ccccc2c1=O	0	0[10 µM]	0[9.22 µM]	0	0
O=C(NNc1cc(Br)c(O)c(Br)c1)c1ccccc1	?	0	0	5µM	16µM
Cc1ccccc1C(c1c(C)n(C)n(-c2ccccc2)c1=O)c1c(C)n(C)n(-c2ccccc2)c1=O	0	-	-	0	0
COc1cc(/C=N/Nc2ccccc2[N+](=O)[O-])cc(OC)c1O	0	0[10 µM]	0	0	0
CCOC(=O)c1nnc2c(-c3ccc(Cl)cc3)c(C)nn2c1C	0	-	-	7.9µM	0
CC(NC(=O)Nc1nnc(C(F)(F)F)s1)(C(F)(F)F)C(F)(F)F	0	0	2.24µM	0	0
Cc1nn(-c2ccccc2)c(N2CCCC2)c1/C=C1\N=C(c2ccc(OC(C)C)cc2)OC1=O	0	0[10 µM]	0	10µM	0
O=C(Nc1ccc2nc(SCC(=O)N3CCOCC3)sc2c1)c1ccccc1Cl	0	-	-	0	0
O=C(Nc1cccc(F)c1)c1ccc(-c2ccccc2Cl)o1	0	-	0	0	0
COc1cc(-c2nc(S(=O)(=O)c3ccc(C)cc3)c(N(C)C)o2)cc(OC)c1OC	0	0.89µM	-	?	0
O=C(Nc1cccc(C(F)(F)F)c1)c1cccc(C(=O)Nc2cccc(C(F)(F)F)c2)c1	0	-	-	0	?
COc1ccc(-n2c(-c3ccc(Br)cc3)c[n+]3c2CCCCC3)cc1	0	0[10 µM]	2.24µM	0	0
Fc1ccc(-n2ncc3c(Nc4cccc(Cl)c4)ncnc32)cc1	?	-	-	?	10µM
CNS(=O)(=O)c1cc(-c2nnc(Nc3cc(C)ccc3C)c3ccccc23)ccc1C	0	-	-	0	0
CCCn1cc(S(=O)(=O)c2cccc(Cl)c2)c(=O)c2cc(F)c(N3CCCC3)cc21	0	-	-	0	0
CCOc1ccc(NC(=O)c2ccco2)cc1	0	0[1.9 µM]	0	0	0
CCOc1ccccc1NC(=O)CSc1nnc(CC)c(CC)n1	0	-	-	0	0
Cc1ncn(-c2ccccc2O)c1C	-	0[10 µM]	-	-	-
SMILES	Tau fluor counter	HTT ATP protect	HTT aggregate	Tau ThT inhib	Tau FP inhib
COc1cc2ccccc2cc1C(=O)N1CCN(c2nc3ccc(F)cc3s2)CC1	0	-	-	?	0
COc1ccc(NC(=O)CCc2c(C)nc3c(-c4ccccc4)c(C)nn3c2C)cc1Cl	0	-	-	0	?
COc1ccc2c(c1)Cc1sc(NC(=O)c3cccc(C)c3)nc1-2	16µM[quencher]	-	-	13µM	0
Cc1onc(-c2ccccc2Cl)c1C(=O)N(C)C1CCCCC1	0	0	14.1µM	0	0
Cc1cc(O)c(C=O)c2c1C(=O)Oc1c(CO)c(O)c3c(c1O2)C(O)OC3=O (stereo unspecified)	?	0[10 µM]	0[9.22 µM]	?	15.8µM
C=CCSC(=C(C#N)C#N)c1cc2c([nH]1)CCCC2	?	11µM	?	10µM	0
NS(=O)(=O)c1ccc(NC(CNS(=O)(=O)c2ccccc2)c2ccccc2)cc1 (stereo unspecified)	0	0	0	0	0
Cc1ccc(OCC(=O)N2CCOCC2)c([N+](=O)[O-])n1	0	0[10 µM]	0[9.22 µM]	0	0
CCNC(=S)N(CCc1c(C)[nH]c2ccc(Cl)cc12)Cc1ccco1	12.6µM[quencher]	0	?	0	?
Cc1cnc(CNc2ncnc3ccc(-c4ccccc4C(F)(F)F)cc23)cn1	-	0	-	-	-
COc1ccccc1-n1c(=O)c(C#N)c(-c2ccc([N+](=O)[O-])cc2)c2cc(C(=O)c3cc(F)ccc3O)cnc21	0	0[10 µM]	0	0	0
N[C@H](CCC(=O)N[C@H](CSN=O)C(=O)NCC(=O)O)C(=O)O	0	0	-	22.4µM	?
Cc1cc(-c2nn(-c3ccccc3F)cc2CN2CCCC(O)C2)c(C)s1 (stereo unspecified)	0	0	0	0	0
CCCc1nc(Cl)c(C#N)c2c1CCCC2	0	0[10 µM]	0	0	0
CCc1nc(Cl)c(C#N)c2c1CCCC2	0	0[10 µM]	11µM	0	0
Cn1c2c(c(=O)n(C)c1=O)C1(C(=O)Nc3ccccc31)C(C#N)=C(N)O2 (stereo unspecified)	0	0	0	14.1µM	?
CNC(=O)Nc1cccc(-c2cc(-c3c(Cl)cccc3Cl)no2)c1	?	0[10 µM]	0[9.22 µM]	0	22µM
CC(C)C(=O)NC(c1cccs1)c1cc([N+](=O)[O-])c2cccnc2c1O (stereo unspecified)	0	0[10 µM]	2µM	14µM	0
Cc1ccc(OCC(=O)Nc2cccc(OCc3cc(=O)n4cccc(C)c4n3)c2)cc1C	0	-	-	0	0
OC[C@@H]1O[C@@H](n2cnc3c(Nc4ccccc4)ncnc32)[C@@H](O)[C@H]1O	-	0[1.9 µM]	-	-	-
CCCn1nc([N+](=O)[O-])c(C(C#N)c2nc3ccccc3s2)c(Cl)c1=O (stereo unspecified)	5µM[quencher]	13µM	-	4µM	18µM
O=CC1=C(N2CCOCC2)/C(=C/c2ccc(Cl)cc2)CC1	0	0	0	?	0
Cc1ccccc1-c1noc(-c2ccc(N3CCC(C)CC3)c([N+](=O)[O-])c2)n1	0	-	-	0	0
CCCCN(Cc1ccccc1)S(=O)(=O)c1ccc2c(c1)CC(C)N2C(=O)CC (stereo unspecified)	0	-	-	0	0
CCC(c1nnnn1Cc1ccco1)N(CCc1ccccc1)Cc1cc2cc(C)ccc2[nH]c1=O (stereo unspecified)	0	0[10 µM]	28µM	?	0
CNC(=O)CN1C(=O)C2C3C=CC(C3)C2C1=O (stereo unspecified)	0	0[10 µM]	0	0	0
Cc1cc(C)c(C(=O)CSc2nnc(N)s2)cc1C	0	0[10 µM]	0[9.22 µM]	0	0
N[C@@H](Cc1cccc([N+](=O)[O-])c1)C(=O)O	-	0[10 µM]	-	-	-
Cc1ccc(C)c(-n2c(SCC(=O)NCC3CCCO3)nnc2-c2ccoc2C)c1 (stereo unspecified)	0	0[10 µM]	0	?	28µM
Cc1cc(O)c(C=O)c2c1C(=O)Oc1c(COC(=O)/C=C/C(=O)O)c(O)c(C(=O)O)c(C)c1O2	0	-	-	8.91µM	3.55µM
